Assay [1] addresses 5'-AMP-activated protein kinase catalytic subunit alpha-2 (Homo sapiens) (UniProt P54646). Particulars: at 1 µM.
For assay [2], the target named is T1, NUAK family SNF1-like kinase 1 (Homo sapiens) (UniProt O60285).
T1 sequence (whole entry): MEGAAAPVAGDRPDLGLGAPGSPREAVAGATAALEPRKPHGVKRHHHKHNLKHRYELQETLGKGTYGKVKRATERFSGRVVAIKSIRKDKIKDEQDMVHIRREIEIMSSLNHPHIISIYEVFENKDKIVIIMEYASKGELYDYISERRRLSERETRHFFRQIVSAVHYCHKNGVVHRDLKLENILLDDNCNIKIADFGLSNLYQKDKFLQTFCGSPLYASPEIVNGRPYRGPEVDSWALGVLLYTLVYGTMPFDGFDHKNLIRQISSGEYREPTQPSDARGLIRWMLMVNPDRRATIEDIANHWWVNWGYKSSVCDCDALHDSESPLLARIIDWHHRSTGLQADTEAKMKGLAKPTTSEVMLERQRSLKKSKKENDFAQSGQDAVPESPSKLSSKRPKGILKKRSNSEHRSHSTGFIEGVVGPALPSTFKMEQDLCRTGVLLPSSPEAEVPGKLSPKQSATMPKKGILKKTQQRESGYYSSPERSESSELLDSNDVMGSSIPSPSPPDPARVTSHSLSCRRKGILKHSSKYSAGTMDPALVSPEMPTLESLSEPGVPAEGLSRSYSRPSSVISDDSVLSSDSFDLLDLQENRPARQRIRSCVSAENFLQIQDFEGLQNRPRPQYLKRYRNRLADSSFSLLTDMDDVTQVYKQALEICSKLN
The note with it: at 0.1 µM.

For assay [3], the target named is T1, NUAK family SNF1-like kinase 1 (Homo sapiens). Particulars: at 1 µM.
The target in assay [4] is T2, Serine/threonine-protein kinase BRSK1 (Homo sapiens) (UniProt Q8TDC3).
T2 sequence (whole entry): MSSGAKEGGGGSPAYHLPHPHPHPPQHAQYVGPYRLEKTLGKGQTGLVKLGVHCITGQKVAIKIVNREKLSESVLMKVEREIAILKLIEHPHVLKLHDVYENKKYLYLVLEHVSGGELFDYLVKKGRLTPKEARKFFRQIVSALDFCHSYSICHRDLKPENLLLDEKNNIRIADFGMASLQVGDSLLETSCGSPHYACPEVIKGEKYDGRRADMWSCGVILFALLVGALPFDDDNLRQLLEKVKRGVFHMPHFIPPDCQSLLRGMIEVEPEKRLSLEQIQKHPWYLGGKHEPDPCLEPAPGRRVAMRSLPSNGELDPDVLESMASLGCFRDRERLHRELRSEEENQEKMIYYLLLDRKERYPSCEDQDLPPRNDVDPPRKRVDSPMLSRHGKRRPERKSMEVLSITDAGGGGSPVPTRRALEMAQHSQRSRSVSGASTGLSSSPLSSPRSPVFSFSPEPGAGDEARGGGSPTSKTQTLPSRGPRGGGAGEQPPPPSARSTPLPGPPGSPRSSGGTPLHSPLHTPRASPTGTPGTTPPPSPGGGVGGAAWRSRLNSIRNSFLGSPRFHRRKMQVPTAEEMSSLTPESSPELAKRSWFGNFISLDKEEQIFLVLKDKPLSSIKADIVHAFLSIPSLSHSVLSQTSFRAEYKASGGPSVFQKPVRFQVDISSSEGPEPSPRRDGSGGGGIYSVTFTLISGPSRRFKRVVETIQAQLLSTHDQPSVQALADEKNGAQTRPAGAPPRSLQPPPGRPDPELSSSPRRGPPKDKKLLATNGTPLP
Particulars: at 0.1 µM.

Assay [5] addresses T2, Serine/threonine-protein kinase BRSK1 (Homo sapiens). Particulars: at 1 µM.
The target of assay [6] is T3, Serine/threonine-protein kinase BRSK2 (Homo sapiens) (UniProt Q8IWQ3).
T3 sequence (whole entry): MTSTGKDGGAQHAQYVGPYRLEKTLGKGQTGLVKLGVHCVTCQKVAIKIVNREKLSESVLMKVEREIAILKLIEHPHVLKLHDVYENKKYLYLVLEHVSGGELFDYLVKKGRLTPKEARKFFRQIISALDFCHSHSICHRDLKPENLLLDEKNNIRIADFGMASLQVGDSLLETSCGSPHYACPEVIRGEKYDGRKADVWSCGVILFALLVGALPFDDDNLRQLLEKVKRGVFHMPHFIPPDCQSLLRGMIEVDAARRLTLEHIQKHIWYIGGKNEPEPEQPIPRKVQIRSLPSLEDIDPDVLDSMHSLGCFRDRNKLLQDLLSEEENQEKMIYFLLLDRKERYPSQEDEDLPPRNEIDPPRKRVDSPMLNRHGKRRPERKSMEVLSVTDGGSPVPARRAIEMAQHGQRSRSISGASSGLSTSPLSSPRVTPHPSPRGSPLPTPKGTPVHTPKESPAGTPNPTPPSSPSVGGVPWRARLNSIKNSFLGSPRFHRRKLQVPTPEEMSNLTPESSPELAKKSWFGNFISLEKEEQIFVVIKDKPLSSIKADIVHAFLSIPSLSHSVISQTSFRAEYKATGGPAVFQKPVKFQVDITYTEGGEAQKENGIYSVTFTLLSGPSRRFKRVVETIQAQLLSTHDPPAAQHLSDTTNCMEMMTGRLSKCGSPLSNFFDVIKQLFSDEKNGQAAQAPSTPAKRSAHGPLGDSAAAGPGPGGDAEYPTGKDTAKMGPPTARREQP
Particulars: at 0.1 µM.

Assay [7] addresses T3, Serine/threonine-protein kinase BRSK2 (Homo sapiens). The note with it: at 1 µM.
Assay [8] has as its target Calcium/calmodulin-dependent protein kinase type 1D (Homo sapiens) (UniProt Q8IU85). The note with it: at 0.1 µM.
The target is the same in assay [9]. Particulars: at 1 µM.
For assay [10], the target named is Calcium/calmodulin-dependent protein kinase type II subunit alpha (Homo sapiens) (UniProt Q9UQM7). The note with it: at 0.1 µM.
Assay [11] shares this target. The note with it: at 1 µM.
The target in assay [12] is Calcium/calmodulin-dependent protein kinase type II subunit delta (Homo sapiens) (UniProt Q13557). Particulars: at 0.1 µM.
Assay [13] has the same target. Particulars: at 1 µM.
Assay [14] deals with T4, Calcium/calmodulin-dependent protein kinase type IV (Homo sapiens) (UniProt Q16566).
T4 sequence (whole entry): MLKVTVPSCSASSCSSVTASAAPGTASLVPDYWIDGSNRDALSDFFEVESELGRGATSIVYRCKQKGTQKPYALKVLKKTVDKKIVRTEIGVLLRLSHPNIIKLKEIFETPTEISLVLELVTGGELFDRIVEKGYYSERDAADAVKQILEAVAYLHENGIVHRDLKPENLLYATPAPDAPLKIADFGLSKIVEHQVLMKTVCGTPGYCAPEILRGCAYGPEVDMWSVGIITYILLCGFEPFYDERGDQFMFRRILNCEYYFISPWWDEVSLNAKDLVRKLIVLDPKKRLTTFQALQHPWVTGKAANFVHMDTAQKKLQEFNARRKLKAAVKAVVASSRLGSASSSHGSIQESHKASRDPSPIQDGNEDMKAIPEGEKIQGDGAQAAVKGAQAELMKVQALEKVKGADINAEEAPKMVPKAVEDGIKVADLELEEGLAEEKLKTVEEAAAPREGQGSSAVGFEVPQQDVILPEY
Particulars: at 0.1 µM.

The target of assay [15] is T4, Calcium/calmodulin-dependent protein kinase type IV (Homo sapiens). Particulars: at 1 µM.
Assay [16] concerns the target T5, Serine/threonine-protein kinase Chk1 (Homo sapiens) (UniProt O14757).
T5 sequence (whole entry): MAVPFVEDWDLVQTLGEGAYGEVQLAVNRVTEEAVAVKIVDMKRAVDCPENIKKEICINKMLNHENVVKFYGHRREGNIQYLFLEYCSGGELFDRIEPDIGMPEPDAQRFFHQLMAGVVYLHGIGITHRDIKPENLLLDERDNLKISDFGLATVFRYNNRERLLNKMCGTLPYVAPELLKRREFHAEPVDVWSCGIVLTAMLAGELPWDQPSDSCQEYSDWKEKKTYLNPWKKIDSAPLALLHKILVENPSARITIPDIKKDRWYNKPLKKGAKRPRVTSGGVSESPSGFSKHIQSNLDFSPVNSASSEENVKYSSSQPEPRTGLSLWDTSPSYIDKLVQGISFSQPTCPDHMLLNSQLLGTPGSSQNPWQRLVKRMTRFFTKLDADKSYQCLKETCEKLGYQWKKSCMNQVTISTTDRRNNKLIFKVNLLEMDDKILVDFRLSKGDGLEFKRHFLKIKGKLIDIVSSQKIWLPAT
The note with it: at 0.1 µM.

The target in assay [17] is T5, Serine/threonine-protein kinase Chk1 (Homo sapiens). The note with it: at 1 µM.
Assay [18] has as its target Serine/threonine-protein kinase Chk2 (Homo sapiens) (UniProt O96017). The note with it: at 0.1 µM.
Assay [19] shares this target. The note with it: at 1 µM.
Assay [20] has as its target Death-associated protein kinase 1 (Homo sapiens) (UniProt P53355). Particulars: at 0.1 µM.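 Note: reported figure is the mean inhibition of DAPK1.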

Sequence of Calcium/calmodulin-dependent protein kinase type II subunit alpha (Homo sapiens) (Q9UQM7 whole entry): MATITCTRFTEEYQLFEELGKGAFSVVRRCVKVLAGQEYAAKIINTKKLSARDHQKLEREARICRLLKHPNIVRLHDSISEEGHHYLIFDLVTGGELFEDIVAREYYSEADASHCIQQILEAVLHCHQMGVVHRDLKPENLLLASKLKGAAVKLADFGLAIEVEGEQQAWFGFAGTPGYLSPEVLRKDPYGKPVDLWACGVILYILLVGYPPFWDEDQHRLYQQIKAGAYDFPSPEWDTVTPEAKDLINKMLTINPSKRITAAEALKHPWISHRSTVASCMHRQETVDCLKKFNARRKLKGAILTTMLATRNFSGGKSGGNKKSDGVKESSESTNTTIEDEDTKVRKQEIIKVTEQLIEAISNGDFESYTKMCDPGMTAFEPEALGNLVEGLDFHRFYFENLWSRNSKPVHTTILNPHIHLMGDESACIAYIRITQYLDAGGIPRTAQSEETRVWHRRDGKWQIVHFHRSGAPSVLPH
Sequence of Calcium/calmodulin-dependent protein kinase type II subunit delta (Homo sapiens) (Q13557 whole entry): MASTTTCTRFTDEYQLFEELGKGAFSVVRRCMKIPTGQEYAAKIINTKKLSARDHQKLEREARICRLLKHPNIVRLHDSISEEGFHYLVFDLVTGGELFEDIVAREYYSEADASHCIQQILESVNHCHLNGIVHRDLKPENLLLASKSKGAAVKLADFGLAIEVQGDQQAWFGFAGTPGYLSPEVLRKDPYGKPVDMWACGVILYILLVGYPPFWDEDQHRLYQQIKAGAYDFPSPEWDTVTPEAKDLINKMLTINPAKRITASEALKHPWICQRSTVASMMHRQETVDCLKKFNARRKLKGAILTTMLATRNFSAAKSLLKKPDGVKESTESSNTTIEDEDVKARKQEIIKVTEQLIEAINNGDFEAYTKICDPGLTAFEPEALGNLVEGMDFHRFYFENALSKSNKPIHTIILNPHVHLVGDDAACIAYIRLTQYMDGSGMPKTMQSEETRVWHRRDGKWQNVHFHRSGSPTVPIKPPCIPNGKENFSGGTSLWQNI
Sequence of Serine/threonine-protein kinase Chk2 (Homo sapiens) (O96017 whole entry): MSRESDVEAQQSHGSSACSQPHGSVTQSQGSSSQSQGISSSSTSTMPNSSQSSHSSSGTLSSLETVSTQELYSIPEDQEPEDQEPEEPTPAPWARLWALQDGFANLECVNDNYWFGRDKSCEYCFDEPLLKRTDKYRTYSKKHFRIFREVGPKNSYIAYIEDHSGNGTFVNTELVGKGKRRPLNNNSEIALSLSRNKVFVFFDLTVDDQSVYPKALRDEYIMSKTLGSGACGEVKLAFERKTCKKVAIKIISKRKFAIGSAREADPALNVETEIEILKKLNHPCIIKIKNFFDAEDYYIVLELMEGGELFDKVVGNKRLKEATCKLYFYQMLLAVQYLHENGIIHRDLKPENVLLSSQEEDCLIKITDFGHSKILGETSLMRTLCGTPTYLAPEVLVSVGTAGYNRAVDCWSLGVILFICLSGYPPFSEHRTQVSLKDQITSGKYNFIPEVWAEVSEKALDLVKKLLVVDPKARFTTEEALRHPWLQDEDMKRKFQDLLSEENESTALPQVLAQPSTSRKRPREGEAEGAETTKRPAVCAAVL
Sequence of Death-associated protein kinase 1 (Homo sapiens) (P53355 whole entry, looked up): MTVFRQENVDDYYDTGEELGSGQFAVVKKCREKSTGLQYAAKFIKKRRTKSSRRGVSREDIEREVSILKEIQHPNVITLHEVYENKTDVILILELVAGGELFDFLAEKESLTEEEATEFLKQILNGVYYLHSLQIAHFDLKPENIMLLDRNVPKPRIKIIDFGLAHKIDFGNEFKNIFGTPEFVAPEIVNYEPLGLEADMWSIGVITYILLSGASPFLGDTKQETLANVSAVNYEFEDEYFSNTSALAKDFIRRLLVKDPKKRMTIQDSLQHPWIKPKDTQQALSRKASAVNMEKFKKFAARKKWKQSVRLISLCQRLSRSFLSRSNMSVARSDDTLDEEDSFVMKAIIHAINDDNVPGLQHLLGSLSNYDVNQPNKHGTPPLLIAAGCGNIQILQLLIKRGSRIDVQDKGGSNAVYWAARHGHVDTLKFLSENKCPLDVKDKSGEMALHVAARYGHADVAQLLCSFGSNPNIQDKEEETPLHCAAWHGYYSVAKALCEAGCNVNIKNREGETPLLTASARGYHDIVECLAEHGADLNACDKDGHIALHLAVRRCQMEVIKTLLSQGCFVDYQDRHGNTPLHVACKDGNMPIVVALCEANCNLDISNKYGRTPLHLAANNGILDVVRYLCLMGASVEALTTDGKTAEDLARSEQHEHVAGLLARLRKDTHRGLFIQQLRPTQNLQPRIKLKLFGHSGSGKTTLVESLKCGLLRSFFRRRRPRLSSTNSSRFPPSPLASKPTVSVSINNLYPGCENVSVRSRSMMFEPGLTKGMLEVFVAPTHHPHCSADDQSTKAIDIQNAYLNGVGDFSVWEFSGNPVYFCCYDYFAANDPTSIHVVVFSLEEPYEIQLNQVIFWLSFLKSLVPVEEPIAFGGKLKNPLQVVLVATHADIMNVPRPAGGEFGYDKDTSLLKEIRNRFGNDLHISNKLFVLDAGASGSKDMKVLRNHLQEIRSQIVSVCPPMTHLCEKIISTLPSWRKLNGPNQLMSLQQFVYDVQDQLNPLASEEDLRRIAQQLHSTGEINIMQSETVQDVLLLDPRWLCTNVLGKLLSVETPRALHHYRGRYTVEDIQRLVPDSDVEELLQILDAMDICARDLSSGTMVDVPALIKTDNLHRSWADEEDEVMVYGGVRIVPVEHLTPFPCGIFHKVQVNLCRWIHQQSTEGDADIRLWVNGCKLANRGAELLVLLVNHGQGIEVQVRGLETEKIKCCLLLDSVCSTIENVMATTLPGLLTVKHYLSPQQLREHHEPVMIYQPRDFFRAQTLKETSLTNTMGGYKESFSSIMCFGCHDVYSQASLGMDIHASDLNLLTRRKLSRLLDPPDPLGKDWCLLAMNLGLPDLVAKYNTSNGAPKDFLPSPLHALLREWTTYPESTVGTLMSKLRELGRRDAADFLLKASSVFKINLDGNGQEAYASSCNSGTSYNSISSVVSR
Sequence of Calcium/calmodulin-dependent protein kinase type 1D (Homo sapiens) (Q8IU85 whole entry, looked up): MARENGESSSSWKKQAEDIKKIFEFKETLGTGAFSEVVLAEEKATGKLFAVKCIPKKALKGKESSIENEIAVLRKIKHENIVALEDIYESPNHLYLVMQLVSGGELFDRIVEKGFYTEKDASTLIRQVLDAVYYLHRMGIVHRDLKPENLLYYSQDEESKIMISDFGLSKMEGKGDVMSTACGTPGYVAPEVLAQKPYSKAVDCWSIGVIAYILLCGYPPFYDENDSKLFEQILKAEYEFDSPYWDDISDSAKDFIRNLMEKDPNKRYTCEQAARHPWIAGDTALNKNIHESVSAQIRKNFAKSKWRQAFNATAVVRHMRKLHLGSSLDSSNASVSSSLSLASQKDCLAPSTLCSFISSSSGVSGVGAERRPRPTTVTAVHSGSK
Sequence of 5'-AMP-activated protein kinase catalytic subunit alpha-2 (Homo sapiens) (P54646 whole entry, looked up): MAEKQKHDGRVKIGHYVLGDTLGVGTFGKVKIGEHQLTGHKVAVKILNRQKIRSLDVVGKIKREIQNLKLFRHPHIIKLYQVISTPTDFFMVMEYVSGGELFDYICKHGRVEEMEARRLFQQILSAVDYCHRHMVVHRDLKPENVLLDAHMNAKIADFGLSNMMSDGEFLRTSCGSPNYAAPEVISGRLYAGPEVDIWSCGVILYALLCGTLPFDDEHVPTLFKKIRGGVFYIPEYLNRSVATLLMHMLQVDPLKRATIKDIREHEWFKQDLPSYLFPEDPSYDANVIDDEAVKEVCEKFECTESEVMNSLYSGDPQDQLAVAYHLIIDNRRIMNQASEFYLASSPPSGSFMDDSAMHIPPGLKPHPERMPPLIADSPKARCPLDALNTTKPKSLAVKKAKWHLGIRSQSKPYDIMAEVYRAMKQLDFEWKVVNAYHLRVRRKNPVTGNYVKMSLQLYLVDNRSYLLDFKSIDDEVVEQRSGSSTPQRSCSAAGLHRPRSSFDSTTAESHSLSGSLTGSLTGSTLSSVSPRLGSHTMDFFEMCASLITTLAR

Take `C#Cc1cccc(Nc2ncnc3ccc(OCCCCNCCS(C)(=O)=O)cc23)c1`: the inhibition (as a rule, the relative decrease from the control value, in per cent) in [1] was found to be 4.43%; in assay [2] it was 4.55%; in [3], 12.9%; in [4], 1.77%; in assay [5] it was 7.62%; in assay [6], 3.96%. Further, the inhibition in assay [7] was 10%; in assay [8], -0.65%; in assay [9], 0.48%; in assay [10] it was 3.18%; in assay [11], 3.33%; in assay [12], 3%. For the same molecule, the inhibition in [13] was 5.51%; in assay [14] it was -0.65%; in assay [15] it was -2.02%; in [16], 1.45%; in [17], 4.94%; in [18] it was 2.64%. Further, the inhibition in [19] was 7.73%; in assay [20], 3.32%.
As to `Cc1nnc(-c2ccc(C)c(-c3ccc(C(=O)NCc4ccc(Cl)cc4)cc3)c2)o1`, the inhibition is 3.56% in assay [1]; 1% in assay [2]; 4.79% in [3]; -2.13% in assay [4]; -2.87% in assay [5]; 1.17% in assay [6]. The inhibition was 2.51% in [7]; -1.49% in [8]; 0.04% in assay [9]; 2.6% in [10]; 3.22% in assay [11]; 2.75% in assay [12]. The inhibition turned out to be 2.68% in assay [13]; 0.34% in [14]; 0.46% in [15]; 1.36% in assay [16]; 2.22% in [17]; 1.43% in assay [18]. Moreover, the inhibition turned out to be 1.86% in assay [19] and 2.85% in [20].
With `O=C(Nc1n[nH]c2cc(-c3cc(F)ccc3F)ccc12)C1CC1`, the inhibition was 9.82% in [1]; -2.28% in assay [2]; -2.43% in assay [3]; 2.17% in assay [4]; 15.3% in assay [5]; 3.03% in assay [6]. The inhibition in [7] is 14.1%; in [8], -0.34%; in [9], 1.27%; in assay [10], 1.96%; in assay [11] it was 2.68%; in [12] it was 3.1%. In addition, the inhibition was 25.3% in assay [13]; 1.86% in assay [14]; 1.99% in [15]; -0.4% in assay [16]; 1.41% in assay [17]; 2.67% in assay [18]. For the same molecule, the inhibition in assay [19] was 3.25%; in [20], -0.82%.
With `CS(=O)(=O)CCNCc1ccc(-c2ccc3ncnc(Nc4ccc(OCc5ccccc5)c(Br)c4)c3c2)o1`, the inhibition in assay [1] is -0.88%; in [2] it was -0.46%; in [3], 0.63%; in assay [4], -1.34%; in assay [5], 2.21%; in [6] it was 1.54%. For the same molecule, the inhibition in assay [7] is 2.06%; in assay [8] it was -1.35%; in [9], -0.82%; in assay [10], 2.7%; in assay [11], -1.77%; in assay [12], 2.65%. Further, the inhibition in assay [13] was 3.02%; in assay [14], -1.3%; in [15], -2.06%; in assay [16], 0.41%; in [17], 1.92%; in assay [18] it was 2.5%. For the same molecule, the inhibition worked out at 2.92% in assay [19] and 3.45% in [20].

The values above are taken from ChEMBL document CHEMBL1961873, “Compounds: GSK PKIS; Assays: Nanosyn kinase panel” (2012).
